# This is one part of a sample in which the strongest signals are shown more often than they occur.
# B1: HPL (Tachypleus tridentatus) (protein)
# chain: MEDDCTCVTDRSLEGKLMKHPSTPAVYQILDGCRRLVPNPPTYNNIYKNWECIQSNILEKLLCKCDSLSNGAELIKGSGDTVYLLSNGVKRPIADPETFNGFCFDWNKIKTYSDIVINSLSTGPIIIIKHHHHHH
# Key:
# Assay in all cases: glycan array binding signal (z-score within array); higher = stronger binding
# Conditions in all cases: glycan notation: IUPAC condensed, linker removed
# Fuc(a1-2)Gal = target: Fuc(a1-2)Gal
# Summary of the method: (§1)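 The Consortium for Functional Glycomics database supplied 3228 glycan arrays, of which those lacking an available protein sequence were dropped. The binding signal, a within-array Z-score, was averaged across arrays of the same protein sequence and across linkers. Negative scores can be read as non-binding.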
# [1] = target: Fuc(a1-2)Gal(b1-3)GlcNAc(b1-2)Man(a1-3)[Fuc(a1-2)Gal(b1-3)GlcNAc(b1-2)Man(a1-6)]Man(b1-4)GlcNAc(b1-4)GlcNAc
# Summary of the method: as §1
# [2] = target: Fuc(a1-2)Gal(b1-3)GlcNAc(b1-3)[Neu5Ac(a2-6)Gal(b1-4)GlcNAc(b1-6)]Gal(b1-4)Glc
# Summary of the method: as §1
# [3] = target: Fuc(a1-2)Gal(b1-4)GlcNAc(b1-2)Man(a1-3)[Fuc(a1-2)Gal(b1-4)GlcNAc(b1-2)Man(a1-6)]Man(b1-4)GlcNAc(b1-4)[Fuc(a1-6)]GlcNAc
# Summary of the method: as §1
# [4] = target: Fuc(a1-2)Gal(b1-4)[Fuc(a1-3)]GlcNAc(b1-2)[Fuc(a1-2)Gal(b1-4)[Fuc(a1-3)]GlcNAc(b1-4)]Man(a1-3)[Fuc(a1-2)Gal(b1-4)[Fuc(a1-3)]GlcNAc(b1-2)Man(a1-6)]Man(b1-4)GlcNAc(b1-4)GlcNAc
# Summary of the method: as §1
# [5] = target: Fuc(a1-2)Gal6S(b1-3)GlcNAc
# Summary of the method: as §1
# [6] = target: Fuc(a1-2)[Gal(a1-3)]Gal(b1-3)GlcNAc(b1-2)Man(a1-3)[Fuc(a1-2)[Gal(a1-3)]Gal(b1-3)GlcNAc(b1-2)Man(a1-6)]Man(b1-4)GlcNAc(b1-4)GlcNAc
# Summary of the method: as §1
# [7] = target: Gal(a1-3)Gal(b1-3)GlcNAc(b1-2)Man(a1-3)[Gal(a1-3)Gal(b1-3)GlcNAc(b1-2)Man(a1-6)]Man(b1-4)GlcNAc(b1-4)GlcNAc
# Summary of the method: as §1
# [8] = target: Gal(a1-3)Gal(b1-3)[Fuc(a1-4)]GlcNAc(b1-2)Man(a1-3)[Gal(a1-3)Gal(b1-3)[Fuc(a1-4)]GlcNAc(b1-2)Man(a1-6)]Man(b1-4)GlcNAc(b1-4)GlcNAc
# Summary of the method: as §1
# Gal(a1-3)Gal(b1-4)Glc = target: Gal(a1-3)Gal(b1-4)Glc
# Summary of the method: as §1
# Gal(a1-6)Glc = target: Gal(a1-6)Glc
# Summary of the method: as §1
# Gal(b1-3)GlcNAc = target: Gal(b1-3)GlcNAc
# Summary of the method: as §1
# [9] = target: Gal(b1-3)GlcNAc(b1-3)Gal(b1-4)[Fuc(a1-3)]GlcNAc
# Summary of the method: as §1
# [10] = target: Gal(b1-3)GlcNAc(b1-3)GalNAc
# Summary of the method: as §1
# [11] = target: Gal(b1-3)[Fuc(a1-4)]GlcNAc(b1-2)Man
# Summary of the method: as §1
# [12] = target: Gal(b1-3)[Fuc(a1-4)]GlcNAc(b1-3)Gal(b1-3)[Fuc(a1-4)]GlcNAc
# Summary of the method: as §1
# [13] = target: Gal(b1-4)GlcNAc(a1-6)Gal(b1-4)GlcNAc
# Summary of the method: as §1
# [14] = target: Gal(b1-4)GlcNAc(b1-2)Man(a1-3)[GlcNAc(b1-2)Man(a1-6)]Man(b1-4)GlcNAc(b1-4)GlcNAc
# Summary of the method: as §1
# [15] = target: Gal(b1-4)GlcNAc(b1-2)[Gal(b1-4)GlcNAc(b1-4)]Man(a1-3)[GlcNAc(b1-4)][Gal(b1-4)GlcNAc(b1-2)Man(a1-6)]Man(b1-4)GlcNAc(b1-4)GlcNAc
# Summary of the method: as §1
# [16] = target: Gal(b1-4)GlcNAc(b1-3)Gal(b1-4)GlcNAc(b1-2)[Gal(b1-4)GlcNAc(b1-3)Gal(b1-4)GlcNAc(b1-6)]Man(a1-6)[Gal(b1-4)GlcNAc(b1-3)Gal(b1-4)GlcNAc(b1-2)Man(a1-3)]Man(b1-4)GlcNAc(b1-4)GlcNAc
# Summary of the method: as §1
# [17] = target: Gal(b1-4)GlcNAc(b1-3)Gal(b1-4)GlcNAc(b1-3)Gal(b1-4)GlcNAc(b1-3)Gal(b1-4)GlcNAc(b1-3)Gal(b1-4)GlcNAc(b1-3)Gal(b1-4)GlcNAc(b1-2)Man(a1-3)[Gal(b1-4)GlcNAc(b1-3)Gal(b1-4)GlcNAc(b1-3)Gal(b1-4)GlcNAc(b1-3)Gal(b1-4)GlcNAc(b1-3)Gal(b1-4)GlcNAc(b1-3)Gal(b1-4)GlcNAc(b1-2)Man(a1-6)]Man(b1-4)GlcNAc(b1-4)GlcNAc
# Summary of the method: as §1
# Gal6S(b1-4)GlcNAc = target: Gal6S(b1-4)GlcNAc
# Summary of the method: as §1
# [18] = target: GalNAc(b1-3)Gal(a1-6)Gal(b1-4)Glc
# Summary of the method: as §1
# [19] = target: GalNAc(b1-4)GlcNAc(b1-2)Man
# Summary of the method: as §1
# [20] = target: GlcNAc(a1-3)Gal(b1-4)GlcNAc
# Summary of the method: as §1
# [21] = target: GlcNAc(a1-6)Gal(b1-4)GlcNAc
# Summary of the method: as §1
# [22] = target: GlcNAc(b1-3)Gal(b1-4)GlcNAc(b1-2)Man(a1-3)[GlcNAc(b1-3)Gal(b1-4)GlcNAc(b1-2)Man(a1-6)]Man(b1-4)GlcNAc(b1-4)[Fuc(a1-6)]GlcNAc
# Summary of the method: as §1
# [23] = target: GlcNAc(b1-3)Gal(b1-4)GlcNAc(b1-2)[GlcNAc(b1-3)Gal(b1-4)GlcNAc(b1-6)]Man(a1-6)[GlcNAc(b1-3)Gal(b1-4)GlcNAc(b1-2)Man(a1-3)]Man(b1-4)GlcNAc(b1-4)GlcNAc
# Summary of the method: as §1
# [24] = target: GlcNAc(b1-3)Gal(b1-4)GlcNAc(b1-3)Gal(b1-4)GlcNAc(b1-3)GalNAc
# Summary of the method: as §1
# GlcNAc(b1-3)Man = target: GlcNAc(b1-3)Man
# Summary of the method: as §1
# Kdn(a2-3)Gal(b1-4)GlcNAc = target: Kdn(a2-3)Gal(b1-4)GlcNAc
# Summary of the method: as §1
# Kdn(a2-6)Gal(b1-4)GlcNAc = target: Kdn(a2-6)Gal(b1-4)GlcNAc
# Summary of the method: as §1
# [25] = target: Neu5Ac(a2-3)Gal(b1-3)GalNAc
# Summary of the method: as §1
# [26] = target: Neu5Ac(a2-3)Gal(b1-3)GlcNAc(b1-2)Man(a1-3)[Neu5Ac(a2-3)Gal(b1-3)GlcNAc(b1-2)Man(a1-6)]Man(b1-4)GlcNAc(b1-4)GlcNAc
# Summary of the method: as §1
# [27] = target: Neu5Ac(a2-3)Gal(b1-4)GlcNAc(b1-3)Gal(b1-4)GlcNAc(b1-3)Gal(b1-4)GlcNAc(b1-2)Man(a1-3)[Neu5Ac(a2-3)Gal(b1-4)GlcNAc(b1-3)Gal(b1-4)GlcNAc(b1-3)Gal(b1-4)GlcNAc(b1-2)Man(a1-6)]GalNAc
# Summary of the method: as §1
# [28] = target: Neu5Ac(a2-3)Gal(b1-4)GlcNAc(b1-3)[Neu5Ac(a2-3)Gal(b1-4)GlcNAc(b1-6)]GalNAc
# Summary of the method: as §1
# [29] = target: Neu5Ac(a2-6)Gal(b1-4)GlcNAc(b1-3)Gal(b1-4)GlcNAc(b1-6)[Gal(b1-3)]GalNAc
# Summary of the method: as §1
# [30] = target: Neu5Ac(a2-6)Gal(b1-4)GlcNAc(b1-3)[Neu5Ac(a2-6)Gal(b1-4)GlcNAc(b1-6)]GalNAc
# Summary of the method: as §1
# [31] = target: Neu5Ac9Ac(a2-3)Gal(b1-4)GlcNAc
# Summary of the method: as §1
# [32] = target: Neu5Gc(a2-3)Gal(b1-3)GlcNAc
# Summary of the method: as §1
binder,measurement,setting,value
B1,glycan array binding signal (z-score),Fuc(a1-2)Gal,-0.153
same,glycan array binding signal (z-score),[1],4.15
same,glycan array binding signal (z-score),[2],-0.343
same,glycan array binding signal (z-score),[3],3.19
same,glycan array binding signal (z-score),[4],2.19
same,glycan array binding signal (z-score),[5],0.027
same,glycan array binding signal (z-score),[6],-0.163
same,glycan array binding signal (z-score),[7],3.2
same,glycan array binding signal (z-score),[8],2.31
same,glycan array binding signal (z-score),Gal(a1-3)Gal(b1-4)Glc,0.05
same,glycan array binding signal (z-score),Gal(a1-6)Glc,1.55
same,glycan array binding signal (z-score),Gal(b1-3)GlcNAc,-0.177
same,glycan array binding signal (z-score),[9],-0.309
same,glycan array binding signal (z-score),[10],-0.36
same,glycan array binding signal (z-score),[11],1.71
same,glycan array binding signal (z-score),[12],-0.131
same,glycan array binding signal (z-score),[13],-0.342
same,glycan array binding signal (z-score),[14],-0.178
same,glycan array binding signal (z-score),[15],5.11
same,glycan array binding signal (z-score),[16],2.19
same,glycan array binding signal (z-score),[17],-0.206
same,glycan array binding signal (z-score),Gal6S(b1-4)GlcNAc,-0.335
same,glycan array binding signal (z-score),[18],-0.402
same,glycan array binding signal (z-score),[19],-0.379
same,glycan array binding signal (z-score),[20],-0.255
same,glycan array binding signal (z-score),[21],-0.429
same,glycan array binding signal (z-score),[22],0.104
same,glycan array binding signal (z-score),[23],0.395
same,glycan array binding signal (z-score),[24],-0.251
same,glycan array binding signal (z-score),GlcNAc(b1-3)Man,0.24
same,glycan array binding signal (z-score),Kdn(a2-3)Gal(b1-4)GlcNAc,-0.185
same,glycan array binding signal (z-score),Kdn(a2-6)Gal(b1-4)GlcNAc,-0.279
same,glycan array binding signal (z-score),[25],-0.291
same,glycan array binding signal (z-score),[26],2.02
same,glycan array binding signal (z-score),[27],1.54
same,glycan array binding signal (z-score),[28],-0.093
same,glycan array binding signal (z-score),[29],-0.132
same,glycan array binding signal (z-score),[30],0.127
same,glycan array binding signal (z-score),[31],-0.231
same,glycan array binding signal (z-score),[32],-0.215

# — the supplement of paper PMC8728848
